Source: article PMC5540273 (PLoS ONE, 2017)

Tests used:
Conditions in all cases: concentration: 1 μM, replicates: in singlicate; n = 1
WNK1 = test system: WNK1
WNK2 = test system: WNK2
WNK3 = test system: WNK3
WNK4 = test system: WNK4
YANK1 = test system: T1, YANK1
T1 construct: gene STK32A

YANK2 = test system: T2, YANK2
T2 construct: gene STK32B

YANK3 = test system: T3, YANK3
T3 construct: gene STK32C

YES = test system: T4, YES
T4 construct: gene YES1

YSK1 = test system: T5, YSK1
T5 construct: gene STK25

YSK4 = test system: T6, YSK4
T6 construct: gene MAP3K19

ZAK = test system: ZAK
ZAP70 = test system: ZAP70
p38-alpha = test system: T7, p38-alpha
T7 construct: gene MAPK14

p38-beta = test system: T8, p38-beta
T8 construct: gene MAPK11

p38-delta = test system: p38-delta
p38-gamma = test system: T9, p38-gamma
T9 construct: gene MAPK12
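Further: KINOMEscan kinase panel screen.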

SMILES | %Inh (WNK1) | %Inh (WNK2) | %Inh (WNK3) | %Inh (WNK4) | %Inh (YANK1) | %Inh (YANK2) | %Inh (YANK3) | %Inh (YES) | %Inh (YSK1) | %Inh (YSK4) | %Inh (ZAK) | %Inh (ZAP70) | %Inh (p38-alpha) | %Inh (p38-beta) | %Inh (p38-delta) | %Inh (p38-gamma)
c1ccc(Oc2ccc(Nc3ccnc4cc(-c5ccc(CN6CCCCC6)o5)ccc34)cc2)nc1 [GW567143] | 2% | 39% | 24% | 25% | 0% | 0% | 17% | 51% | 0% | 32% | 66% | 0% | 0% | 0% | 0% | 0%
Cc1ccc(O)cc1Nc1ccnc2ccc(C(C)(C)C)cc12 [GW856805] | 38% | 0% | 21% | 0% | 29% | 4% | 45% | 76% | 1% | 48% | 0% | 15% | 1% | 16% | 0% | 41%
COc1ccc(C2=C(Nc3cccc(O)c3)C(=O)NC2=O)cc1 [SB-390766] | 16% | 99.7% | 34% | 87% | 0% | 0% | 17% | 0% | 0% | 44% | 7% | 0% | 23% | 0% | 94.4% | 0%
Cc1ccc(NC(=O)c2cccc(N3CCCCC3)c2)cc1-c1ccc(C(=O)NCC2CC2)cc1 [GSK1917008] | 13% | 0% | 2% | 10% | 9% | 11% | 22% | 10% | 12% | 35% | 33% | 0% | 99.9% | 99.4% | 46% | 50%
CS(=O)(=O)c1cccc(CNc2nc(Nc3ccc4c(c3)CCC(=O)N4)ncc2C(F)(F)F)c1 | 0% | 0% | 0% | 0% | 0% | 0% | 0% | 0% | 0% | 99% | 0% | 43% | 3% | 0% | 8% | 4%
CC(C)c1nc(-c2cccc(NS(=O)(=O)c3c(F)cccc3F)c2)c(-c2ccnc(Nc3ccc(N4CCOCC4)nc3)n2)s1.Cl [GSK1723980] | 3% | 0% | 5% | 4% | 15% | 9% | 19% | 99.7% | 1% | 91.8% | 98.6% | 0% | 27% | 10% | 0% | 0%
O=C(Nc1n[nH]c2nc(-c3ccccc3)ccc12)C1CC1 [SB-708999] | 15% | 37% | 36% | 60% | 0% | 0% | 28% | 1% | 0% | 93.9% | 15% | 19% | 10% | 29% | 25% | 2%
O=C(Nc1n[nH]c2nc(-c3cccc(O)c3)ccc12)C1CC1 [SB-711805] | 28% | 26% | 0% | 63% | 4% | 0% | 0% | 0% | 0% | 90.9% | 25% | 23% | 7% | 18% | 0% | 12%
CN(C)CCOc1ccc(-c2cc(-c3ccc(Cl)c(O)c3)c(-c3ccncc3)[nH]2)cc1.Cl.Cl [SB-684387] | 11% | 21% | 47% | 33% | 26% | 28% | 0% | 55% | 13% | 27% | 20% | 20% | 54% | 70% | 19% | 23%
O=C(Nc1n[nH]c2nc(-c3ccccc3O)ccc12)C1CC1 [SB-711880] | 0% | 30% | 0% | 0% | 0% | 0% | 0% | 0% | 0% | 70% | 0% | 0% | 0% | 0% | 0% | 39%
Cc1ccc(NC(=O)c2ccc(Cl)c(Cl)c2)cc1-c1ccc(C(=O)Nc2ccncc2)cc1 [GSK1398460] | 0% | 0% | 0% | 17% | 12% | 7% | 22% | 29% | 26% | 83% | 49% | 0% | 0% | 12% | 24% | 0%
CC(=O)Nc1cn2nc(Oc3cccc(NC(=O)c4cccc(C(F)(F)F)c4)c3)ccc2n1 | 0% | 0% | 0% | 0% | 0% | 0% | 0% | 96.2% | 0% | 99.9% | 98.6% | 0% | 32% | 28% | 0% | 34%
CN(c1ccc(NC(=O)Nc2cccc(Cl)c2)cc1)c1ccnc(N)n1.Cl [GW830707] | 28% | 12% | 38% | 5% | 0% | 16% | 29% | 0% | 0% | 67% | 0% | 0% | 0% | 6% | 0% | 0%
Cn1cc(-c2cnc(N)c3c(-c4ccc5c(c4)CCN5C(=O)Cc4ccccc4)csc23)cn1 [GSK2593074] | 0% | 0% | 0% | 0% | 0% | 0% | 0% | 55% | 6% | 43% | 59% | 0% | 8% | 1% | 0% | 14%
